# Data published in PubChem BioAssay (Tox21).
# Where “and” joins values, the source holds several entries; their conditions need not be identical. Equal values may be shown once. Inconclusive results are not listed. Entries that show only a call come without a potency. Some compounds were tested as several samples or in several runs, with calls that do not always agree. Calls of active or inactive are those of the source. The call rests on the fitted dose curve; in most records, active means well fitted curve in the direction sought with a large enough effect in the repeat runs; inconclusive means weak or mixed curves; inactive means no such curve, though single readings can be large; an effect the other way counts as inactive or inconclusive.
# Assays:
# [1] = target: Cytochrome P450 1A2 (Homo sapiens) (UniProt P05177); test: Cytochrome P450 Family 1 Subfamily A Member 2 (CYP1A2) small molecule antagonists: luciferase reporter qHTS assay (AID 1671199); conditions: P450-Glo CYP1A2 enzyme, luciferin luminescence, 1 h; series mostly up to 115 µM
# Summary of the method: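 P450-Glo CYP1A2 enzyme–proluciferin substrate mix with compound 10 min at room temperature, then NADPH regeneration 1 h at room temperature. Luciferin detection reagent added, luminescence read after 20 min; furafylline positive control.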
# [2] = target: Voltage-gated inwardly rectifying potassium channel KCNH2 (Homo sapiens) (UniProt Q12809); test: Human Ether-a-go-go-Related Gene (hERG) channel small molecule antagonists: fluorescence cell-based qHTS assay (AID 1671200); conditions: hERG-U2OS cells, FluxOR thallium flux fluorescence; series mostly up to 76.8 µM;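 on activity change, negative = inhibition: hERG-expressing U2OS cells given a thallium stimulus after FluxOR II dye loading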
# Summary of the method: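 In this thallium-flux screen, overnight-cultured U2OS cells bearing the channel are dye-loaded in darkness for an hour, rested 10 min at room temperature, and then monitored kinetically at 480/540 nm for two minutes post-stimulus.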
# [3] = target: Cytochrome P450 3A4 (Homo sapiens) (UniProt P08684); test: Cytochrome P450 Family 3 Subfamily A Member 4 (CYP3A4) small molecule antagonists: luciferase reporter qHTS assay (AID 1671201); conditions: P450-Glo CYP3A4 enzyme, luciferin luminescence, 1 h; series mostly up to 115 µM
# Summary of the method: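 CYP3A4 activity was followed with a P450-Glo proluciferin substrate. Test compounds in DMSO were preincubated 10 min; NADPH regeneration then ran 1 h, and light output was read 20 min after detection reagent.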
# Further: nearly all actives have a fitted effect of over 50% in size.
# Potency means the concentration at half of the fitted maximal effect.
# Sequence of Cytochrome P450 3A4 (Homo sapiens) (P08684 whole entry, looked up): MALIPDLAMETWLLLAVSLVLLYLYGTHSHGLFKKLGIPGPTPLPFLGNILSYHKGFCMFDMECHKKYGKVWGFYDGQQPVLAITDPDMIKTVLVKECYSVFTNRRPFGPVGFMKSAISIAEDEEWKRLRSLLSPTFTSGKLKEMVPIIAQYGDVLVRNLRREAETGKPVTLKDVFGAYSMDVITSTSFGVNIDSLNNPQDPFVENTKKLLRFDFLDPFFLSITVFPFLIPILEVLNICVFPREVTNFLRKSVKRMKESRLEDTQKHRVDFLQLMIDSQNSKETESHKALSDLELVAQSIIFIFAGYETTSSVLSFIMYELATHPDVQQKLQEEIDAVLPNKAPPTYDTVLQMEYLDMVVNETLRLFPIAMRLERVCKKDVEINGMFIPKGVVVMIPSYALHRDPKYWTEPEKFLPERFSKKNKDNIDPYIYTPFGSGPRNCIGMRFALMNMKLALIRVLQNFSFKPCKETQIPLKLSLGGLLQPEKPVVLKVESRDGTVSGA
# Sequence of Voltage-gated inwardly rectifying potassium channel KCNH2 (Homo sapiens) (Q12809 whole entry, looked up): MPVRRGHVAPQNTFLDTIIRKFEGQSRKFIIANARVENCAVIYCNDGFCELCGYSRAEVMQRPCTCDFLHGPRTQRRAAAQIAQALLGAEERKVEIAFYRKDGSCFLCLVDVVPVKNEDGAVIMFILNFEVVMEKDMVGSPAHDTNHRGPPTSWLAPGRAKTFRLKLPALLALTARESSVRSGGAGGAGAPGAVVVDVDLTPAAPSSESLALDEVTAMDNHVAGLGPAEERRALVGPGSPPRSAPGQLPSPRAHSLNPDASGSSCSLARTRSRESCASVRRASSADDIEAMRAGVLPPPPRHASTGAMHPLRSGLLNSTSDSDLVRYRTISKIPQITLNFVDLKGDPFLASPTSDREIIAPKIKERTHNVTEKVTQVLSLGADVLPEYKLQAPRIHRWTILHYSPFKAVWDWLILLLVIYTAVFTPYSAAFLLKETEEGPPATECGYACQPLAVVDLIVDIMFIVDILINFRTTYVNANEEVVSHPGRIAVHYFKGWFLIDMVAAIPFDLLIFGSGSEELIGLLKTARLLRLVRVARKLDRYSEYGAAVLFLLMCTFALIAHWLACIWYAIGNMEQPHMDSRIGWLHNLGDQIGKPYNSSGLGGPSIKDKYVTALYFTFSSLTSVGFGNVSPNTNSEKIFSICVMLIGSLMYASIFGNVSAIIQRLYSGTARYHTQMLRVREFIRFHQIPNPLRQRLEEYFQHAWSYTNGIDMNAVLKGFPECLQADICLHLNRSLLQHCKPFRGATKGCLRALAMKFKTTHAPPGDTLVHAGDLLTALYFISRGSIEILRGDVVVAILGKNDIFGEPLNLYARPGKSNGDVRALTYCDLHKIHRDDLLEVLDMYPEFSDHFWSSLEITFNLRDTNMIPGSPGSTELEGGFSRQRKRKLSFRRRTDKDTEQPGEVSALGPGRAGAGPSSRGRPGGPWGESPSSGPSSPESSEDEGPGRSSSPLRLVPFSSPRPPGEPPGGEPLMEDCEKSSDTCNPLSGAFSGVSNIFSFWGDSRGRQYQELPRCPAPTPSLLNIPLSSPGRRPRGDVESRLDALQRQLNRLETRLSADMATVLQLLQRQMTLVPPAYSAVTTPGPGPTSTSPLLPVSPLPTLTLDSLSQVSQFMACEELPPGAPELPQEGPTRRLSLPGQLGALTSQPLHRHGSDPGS
# Sequence of Cytochrome P450 1A2 (Homo sapiens) (P05177 whole entry, looked up): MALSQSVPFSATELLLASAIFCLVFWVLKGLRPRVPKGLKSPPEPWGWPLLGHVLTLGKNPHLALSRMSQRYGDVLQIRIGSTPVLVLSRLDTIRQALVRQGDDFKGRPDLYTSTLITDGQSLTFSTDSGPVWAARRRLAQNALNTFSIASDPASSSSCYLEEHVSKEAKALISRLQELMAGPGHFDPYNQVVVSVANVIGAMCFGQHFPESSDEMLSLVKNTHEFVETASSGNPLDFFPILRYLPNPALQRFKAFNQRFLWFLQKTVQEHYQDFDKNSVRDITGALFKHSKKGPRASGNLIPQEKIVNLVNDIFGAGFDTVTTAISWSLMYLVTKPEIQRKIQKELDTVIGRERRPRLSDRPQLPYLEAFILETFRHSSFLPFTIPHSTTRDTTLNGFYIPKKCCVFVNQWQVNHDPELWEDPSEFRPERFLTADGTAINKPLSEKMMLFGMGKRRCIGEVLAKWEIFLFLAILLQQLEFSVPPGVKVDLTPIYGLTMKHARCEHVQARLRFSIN
Structure (SMILES),Potency [1],Potency [2],Potency [3],"activity change, negative = inhibition [1]"
C=CC(=O)OCCCCCCCC(C)C,inactive,inactive,inactive,–
Cc1cc(Cc2ccc(N)c(C)c2)ccc1N,6.33 µM (active) and 14.2 µM (active),inactive,894 nM (active) and 2.52 µM (active),–
Nc1c(S(=O)(=O)O)cc(Br)c2c1C(=O)c1ccccc1C2=O,3.24 µM (active) and 2 µM (active),inactive,inactive,–
OC1CCCC1,inactive,inactive,inactive,–
ClC1=C(Cl)C(Cl)(Cl)C(Cl)=C1Cl,inactive,inactive,inactive,–
CC1(C)O[C@@H]2C[C@H]3[C@@H]4C[C@H](F)C5=CC(=O)CC[C@]5(C)[C@H]4[C@@H](O)C[C@]3(C)[C@]2(C(=O)CO)O1,inactive,–,–,–
CS(=O)(=O)c1ccc([C@@H](O)[C@@H](CO)NC(=O)C(Cl)Cl)cc1,inactive,inactive,inactive,–
O=C(O)c1cc(-c2ccccc2)nc2ccccc12,36.9 µM (active),inactive,inactive,–
C=C(C)C(=O)OCCCCCC,inactive,inactive,inactive,–
CCCCC(CC)COC(=O)/C=C\C(=O)OCC(CC)CCCC (stereo not given),35.6 µM (active),inactive,5.64 µM (active),–
CCc1ccccc1O,31.6 µM (active),inactive,31.6 µM (active) and inactive,–
CC1Cc2ccccc2N1NC(=O)c1ccc(Cl)c(S(N)(=O)=O)c1 (stereo not given),inactive,inactive,–,–
S=c1nc[nH]c2nc[nH]c12,inactive,inactive,inactive,–
CCCCCCCCCCCCOCC1CO1 (stereo not given),63.4 µM (active),inactive,inactive,–
O=c1c(-c2ccc(O)cc2)coc2cc(O)ccc12,31.4 µM (active) and 39.9 µM (active),inactive,–,–
Cc1ccc(C(=O)O)o1,inactive,inactive,inactive,–
CCCCOCCOCCOC(=O)CCCCC(=O)OCCOCCOCCCC,inactive,inactive,20.1 µM (active) and 31.7 µM (active),–
CCC(C)C=O (stereo not given),inactive,inactive,inactive,–
CC#C[C@]1(O)CC[C@H]2[C@@H]3CCC4=CC(=O)CCC4=C3[C@@H](c3ccc(N(C)C)cc3)C[C@@]21C,inactive,–,–,–
CC1(C)CC(N=C=O)CC(C)(CN=C=O)C1 (stereo not given),inactive,inactive,4.05 µM (active) and 2 µM (active),–
O=S(=O)(O)c1cc(S(=O)(=O)O)c2c(N=Nc3ccccc3)c(O)ccc2c1,inactive,inactive,inactive,–
CCOC(=O)C1OC1c1ccccc1 (stereo not given),32.4 µM (active) and 22.4 µM (active),inactive,inactive,–
CC(=O)CCc1ccccc1,inactive,inactive,inactive,–

Structure (SMILES),Potency [1],Potency [2],Potency [3],"activity change, negative = inhibition [1]"
CCCCNC(N)=O,inactive,–,inactive,–
Oc1ccc(OCc2ccccc2)cc1,19.6 µM (active) and 15.5 µM (active),inactive,inactive,–
OC[C@@H](O)[C@H](O)[C@H](O)[C@@H](O)CO,inactive,inactive,inactive,–
CC(C)(C)C(=O)C1C(=O)c2ccccc2C1=O,31.4 µM (active),inactive,28 µM (active),–
Cc1cc(O)c2c(c1)C(=O)c1cc(O)cc(O)c1C2=O,8.94 µM (active),inactive,27.6 µM (active) and 22.4 µM (active),–
NCCNCCNCCNCCN,–,inactive,inactive,8.65% [at 10.5 µM] (inactive)
c1ccc2ccccc2c1,70.7 µM (active) and inactive,–,inactive,–
O=C1CCCCC1,inactive,inactive,inactive,–
O=[N+]([O-])c1cccc(Cl)c1,inactive,inactive,inactive,–
C=C(C)C(=O)OCCC[Si](OC)(OC)OC,inactive,inactive,3.14 µM (active) and 63.3 µM (active),–
CC1COc2ccccc2N1C(=O)C(Cl)Cl (stereo not given),79.5 µM (active) and inactive,inactive,inactive,–
CCCCC(CC)COC(=O)CCCCCCCC(=O)OCC(CC)CCCC (stereo not given),35.6 µM (active) and inactive,inactive,5.64 µM (active) and inactive,–
Cn1c([N+](=O)[O-])cnc1COC(N)=O,inactive,–,inactive,–
O=Nc1ccc(O)cc1,31 µM (active) and 39.9 µM (active),–,inactive,–
CNC[C@H](O)[C@@H](O)[C@H](O)[C@H](O)CO,inactive,inactive,inactive,–
O=C(O)c1ccc([N+](=O)[O-])cc1,inactive,inactive,inactive,–
CN(C)c1ccc(C(=N)c2ccc(N(C)C)cc2)cc1,17.6 µM (active) and 21.6 µM (active),48.4 µM (active),39.4 µM (active),–
C[C@@H](O)[C@H]1C(=O)N2C(C(=O)O)=C(S[C@@H]3CN[C@H](C(=O)N(C)C)C3)[C@H](C)[C@H]12,15.5 µM (active) and inactive,–,inactive,–
CCCCC/C=C\C/C=C\CCCCCCCC(=O)OC,35.6 µM (active),–,inactive and 7.1 µM (active),–
OCC1CCCO1 (stereo not given),inactive,inactive,inactive,–
COCC(C)O (stereo not given),inactive,–,inactive,–
O=C1O[C@H](CO)[C@@H](O)[C@H](O)[C@H]1O,inactive,inactive,inactive,–
Cc1cc(O)cc(C)c1Cl,25.2 µM (active) and 15.5 µM (active),–,inactive,–

Structure (SMILES),Potency [1],Potency [2],Potency [3],"activity change, negative = inhibition [1]"
COC(=O)c1ccccc1O,6.35 µM (active),inactive,inactive,–
O=[N+]([O-])C(CO)(CO)CO,inactive,–,inactive,–
OCCOCCOCCOCCO,39.9 µM (active),inactive,inactive,–
COC(=O)c1ccc(C(=O)OC)cc1,25.5 µM (active) and 10 µM (active),inactive,inactive,–
O=C(Oc1ccccc1)c1ccc(O)cc1,28.5 µM (active) and 35.6 µM (active),inactive,inactive,–
CCCCC(CC)COC(C)=O (stereo not given),inactive,–,inactive,–
C=C(C#N)C(=O)OCC,inactive,inactive,inactive,–
C=C(C)C(=O)OCCCCCCCCCCCC,inactive,inactive,inactive,–
CCCCCCCCCCC=CC1CC(=O)OC1=O (stereo not given),inactive,inactive,inactive,–
O=C(c1cc(O)c(O)c(O)c1)c1ccc(O)c(O)c1O,39.8 µM (active) and 39.9 µM (active) and inactive,inactive,inactive,–
C=C1C2CCC(C2)C1(C)C (stereo not given),inactive and 39.9 µM (active),–,inactive,–
Oc1ccc2ccccc2c1N=Nc1ccccc1,356 nM (active) and 2.52 µM (active),inactive,6.33 µM (active) and 20 µM (active),–
c1ccc2[nH]cnc2c1,inactive,inactive,inactive,–
CCC(=O)O,inactive,–,inactive,–
CC1=CC[C@H]2C[C@@H]1C2(C)C,inactive,–,inactive,–
O=[N+]([O-])c1cc(N(CCO)CCO)ccc1NCCO,35.5 µM (active) and 35.6 µM (active),–,35.5 µM (active) and 39.9 µM (active),–
O=C1N=C(O)CN1/N=C/c1ccc(-c2ccc([N+](=O)[O-])cc2)o1,–,inactive,–,–
CS(=O)(=O)Nc1ccc([N+](=O)[O-])cc1Oc1ccccc1,–,inactive,–,–
CCCCCCC(C)(C)S,–,inactive,inactive,–
CC(=O)Nc1ccc(C(=O)O)cc1,inactive,–,inactive,–
OC[C@@H](O)[C@@H](O)[C@H](O)[C@@H](O)CO,inactive,–,inactive,–
O=C(c1ccc(O)cc1)c1ccc(O)cc1O,28.6 µM (active) and 35.6 µM (active),–,7.18 µM (active) and 22.4 µM (active),–
CC1=C(CC(=O)O)c2cc(F)ccc2/C1=C\c1ccc(S(C)=O)cc1 (stereo not given),35.6 µM (active),–,inactive,–

Structure (SMILES),Potency [1],Potency [2],Potency [3],"activity change, negative = inhibition [1]"
CC(C)Cc1ccccc1,inactive,–,inactive,–
Clc1cc(Cl)c(Cl)cc1Cl,–,inactive,inactive,–
CCc1ccc(O)cc1,inactive,–,inactive,–
CCCCCCOC(C)=O,inactive,–,inactive,–
NCCc1ccc(O)c(O)c1,–,inactive,inactive,–
CC(C)(C)C1CCC(O)CC1 (stereo not given),72 µM (active) and inactive,–,inactive,–
CCCCCCCCCC(=O)O,inactive,–,inactive,–
NC(=O)/N=N/C(N)=O,17.9 µM (active) and 15.9 µM (active),–,inactive,–
Clc1ccc(Cl)c(Cl)c1Cl,inactive and 39.9 µM (active),–,inactive,–
CCCCC(CC)C(=O)OCCOCCOCCOC(=O)C(CC)CCCC (stereo not given),–,inactive,7.18 µM (active) and 8.94 µM (active),–
CC(=O)[C@@]1(O)CC[C@H]2[C@@H]3CCC4=CC(=O)CC[C@]4(C)[C@H]3CC[C@@]21C,–,inactive,–,–
Cc1cc(=O)[nH]c(C(C)C)n1,–,inactive,inactive,–
CCCCCCCCC,inactive,–,inactive,–
Cc1ccc(N)c(S(=O)(=O)O)c1,–,inactive,inactive,–
Cc1ccc(C)c(C)c1,inactive and 29.6 µM (active),–,inactive,–
CC(C)n1c(/C=C/[C@@H](O)C[C@@H](O)CC(=O)O)c(-c2ccc(F)cc2)c2ccccc21,–,–,inactive,–
CCCCCCCCCCCCN,16 µM (active) and 2.83 µM (active) and 9.08 µM (active),–,inactive,–
OCC#CCO,inactive,–,inactive,–
C=C(C)C(=O)OCC(CC)(COC(=O)C(=C)C)COC(=O)C(=C)C,32.2 µM (active) and 27.8 µM (active),–,inactive,–
Oc1ccc2ccccc2c1,–,inactive,–,–
CCCCOCCO,–,–,inactive,–
O=S(=O)(O)CCS,inactive,–,inactive,–
CC1=C(/C=C/C(C)=C/C=C/C(C)=C/CO)C(C)(C)CCC1,20.3 µM (active),–,18.1 µM (active) and 11.9 µM (active),–
